Consider eleven compounds from PubChem BioAssay (NCATS).

Assay [1] has as its target T1, Hexokinase-4 (Homo sapiens) + Glucokinase regulatory protein (Homo sapiens) (UniProt P35557+Q14397). Description: qHTS assay for inhibitors of recombinant human GCK-GKRP interaction: Diaphorase-coupled assay (AID 743205). The essentials: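 Compounds pre-incubated 20 min with substrate, then 10 nM GST-GCK with 10 nM FLAG-GKRP added. GCK activity coupled via G6PDH and diaphorase to resorufin (5 mM glucose, 0.4 mM ATP, 0.15 mM NADP+, pH 7.6), read kinetically over 30 minutes at Ex 525/Em 590 nm.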

The target of assay [2] is T1, Hexokinase-4 (Homo sapiens) + Glucokinase regulatory protein (Homo sapiens). Kind of assay: qHTS assay for inhibitors of recombinant human GCK-GKRP interaction: ADP-Glo assay (AID 743206).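 Also: plate controls were DMSO plus enzyme for no effect and no enzyme for full effect.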 The method in brief:
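Pin-transferred compounds meet a 15 nM GST-GCK/15 nM FLAG-GKRP/2 uM S6P mix (dispense concentrations). ATP is then added to 0.4 mM final with 5 mM glucose, and the reaction runs 60 min at room temperature. ADP is quantified luminescently.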
(Quantitative high-throughput screening tests each substance at several concentrations.)

Assay [3] in a line: qHTS Assay for Identifying Gametocytocidal Compounds (AID 743244). Also: potency is read from the fitted curve at half-maximal effect.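 As to max response: % is scaled to controls: 0 for no effect and ±100 for the full control effect; actives lower the fluorescent signal which means gametocytes are killed.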 The following applies: P. falciparum 3D7 stage III-V gametocytes, alamarBlue, 72 h; max response: stronger effect = lower value. The method in brief: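 Stage III-V P. falciparum 3D7 gametocytes, 20,000 per well, were exposed to compounds for 72 h at 37C, 5% CO2. AlamarBlue was then added for 24 h and viability was read as fluorescence at Ex 525/Em 598 nm.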

A short description of assay [4]: qHTS assay for measurement of the activity of small molecule inhibitors on Zika virus induced Caspase-3 activity in human astrocytoma cells (AID 1224859).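 Also: plate controls were ZIKV-infected untreated cells for no effect and uninfected cells for full effect.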 The essentials: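 SNB-19 astrocytoma cells, 250/well, pretreated 1 h with compounds, then Zika virus at 2 FFU/cell for 6 h at 37 C; Caspase-Glo 3/7 luminescence after 30 min; percent inhibition normalised to uninfected and infected controls.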

Assay [5] can be described thus: qHTS assay to identify small molecule inhibitors of chordoma cells - UCH-1 (AID 1259355). Also: % is scaled to controls: 0 for no effect and ±100 for the full control effect; nearly all actives have a fitted effect of over 55% in size. The method in brief:
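800 cells/well, overnight attach; compounds pinned at 15 concs, then auranofin/camptothecin/doxorubicin/rubitecan/topotecan combo added; 48hr 37 C, 5% CO2; CellTiter-Glo, 30min RT, luminescence.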

The nature of assay [6]: qHTS assay to identify small molecule inhibitors of chordoma cells - UCH-2 (AID 1259356). Also: % is scaled to controls: 0 for no effect and ±100 for the full control effect.
Assay [7] addresses T1, Hexokinase-4 (Homo sapiens) + Glucokinase regulatory protein (Homo sapiens). Kind of assay: qHTS assay for inhibitors of recombinant human GCK-GKRP interaction: HTRF assay (AID 743207).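 Also: 0% = DMSO with GCK present and -100% = DMSO wells lacking GCK.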 The method in brief: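 HTRF binding of 5 nM GST-GCK and 5 nM FLAG-GKRP with 2 uM S6P in pH 7.1 Hepes buffer (MgCl2, KCl, DTT, Tween 20, BSA). Anti-FLAG XL665 and anti-GST donor added, 60 min at room temperature; 665/615 nm read, normalized to with- and without-GCK controls.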

Assay [8] in a line: qHTS assay for small molecule agonists of the antioxidant response element (ARE) signaling pathway measured by Nrf2-dependant transcriptional activity (AID 720636; active = well fitted curve in the direction sought with a large enough effect in the repeat runs; an effect the other way counts as inactive or inconclusive;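 also: HepG2 cells with an ARE-driven luciferase reporter; % of control where 0% means no effect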). The essentials: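 Attachment 6 hr at 37 C, then compound versus DMSO vehicle for 16 hr in ARE-luc HepG2 cells (1% dialyzed FBS); luminescence recorded 30 min after ONE-Glo addition at room temperature.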
The nature of assay [9]: qHTS assay for small molecule agonists of the antioxidant response element (ARE) signaling pathway measured by Nrf2-dependant transcriptional activity - cell viability counter screen (AID 720653; active = well fitted curve in the direction sought with a large enough effect in the repeat runs; an effect the other way counts as inactive or inconclusive; also: % is scaled to controls: 0 for no effect and ±100 for the full control effect). Conditions: ARE-bla HepG2 viability, CellTiter-Glo ATP luminescence, 16 h; max response: stronger effect = lower value. The method in brief:
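Cytotoxicity counter screen: intracellular ATP quantified by CellTiter-Glo luminescence in the same ARE-bla HepG2 plates, after 16 h compound exposure and a 2 h beta-lactamase substrate step.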

The nature of assay [10]: qHTS assay for cell viability of the p53RE-bla HCT-116 cell line (AID 743292). Also: % is scaled to controls: 0 for no effect and ±100 for the full control effect; nearly all actives have a fitted effect of over 55% in size. The method in brief: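 Compound-exposed HCT-116 (p53RE-bla) cells, 4,000 per well, were kept 16 h at 37 C following a 5 h preincubation. Cell number was estimated from total ATP by CellTiter-Glo luminescence read after 30 min at room temperature.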
Assay [11] in a line: qHTS profiling for inhibitors of Plasmodium falciparum (3D7) proliferation (AID 743322; call rule not given here;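 also: infected erythrocytes exposed to compound for 72 h before lysis; 100% = DMSO vehicle wells and 0% = 0.29 µM artemisinin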). The following applies: P. falciparum 3D7 proliferation; at 28.7 µM (top of the series) unless noted. The essentials:
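Parasite DNA was quantified by SYBR Green I fluorescence (ex 485, em 535 nm) after overnight lysis in saponin/Triton buffer at room temperature. Cultures at 0.3% parasitemia and 2.5% hematocrit were first exposed to compound for 72 h at 37 C; signals were normalised to artemisinin (0.29 uM) and vehicle wells.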

Assay [12] can be described thus: qHTS profiling for inhibitors of Plasmodium falciparum (DD2) proliferation (AID 743323; call rule not given here). Conditions: lower = more inhibition; at 28.7 µM (top of the series) unless noted. The method in brief:
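Parasite proliferation measured via DNA-dye fluorescence, as uninfected erythrocytes lack DNA. Cultures at 0.3% parasitemia and 2.5% hematocrit incubated 72 h with compound; signal scaled between vehicle and 0.29 uM artemisinin wells.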

Assay [13] is described as follows: qHTS profiling for inhibitors of Plasmodium falciparum (HB3) proliferation (AID 743324).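 Also: 100% = DMSO vehicle wells and 0% = artemisinin-treated control wells.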 The following applies: Plasmodium falciparum HB3 blood-stage proliferation; at 28.7 µM (top of the series). The method in brief:
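SYBR Green fluorescence (485 ex/535 em) of lysed cultures, incubated overnight at room temperature in the dark, quantifies parasite DNA. Infected erythrocytes at 0.3% parasitemia and 2.5% hematocrit were exposed 72 h; values normalized to DMSO and 0.29 uM artemisinin controls.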

Each structure is given as a SMILES string. Values joined by “and” are separate entries in the source; they are usually repeats but may differ in a detail not shown here. Equal values may be shown once. Records with an inconclusive call do not appear. More than one record can exist for a structure, and the calls need not agree. Active and inactive are the calls of the source. Unless noted, calls follow the shape of the dose curve; as a rule, active = well fitted curve in the direction sought with a large enough effect; inconclusive = small, poorly fitted or top-dose-only effect, or another doubt; inactive = no such curve, though single readings can be large; an effect the other way counts as inactive or inconclusive.

T1 sequence (P35557 whole entry, looked up): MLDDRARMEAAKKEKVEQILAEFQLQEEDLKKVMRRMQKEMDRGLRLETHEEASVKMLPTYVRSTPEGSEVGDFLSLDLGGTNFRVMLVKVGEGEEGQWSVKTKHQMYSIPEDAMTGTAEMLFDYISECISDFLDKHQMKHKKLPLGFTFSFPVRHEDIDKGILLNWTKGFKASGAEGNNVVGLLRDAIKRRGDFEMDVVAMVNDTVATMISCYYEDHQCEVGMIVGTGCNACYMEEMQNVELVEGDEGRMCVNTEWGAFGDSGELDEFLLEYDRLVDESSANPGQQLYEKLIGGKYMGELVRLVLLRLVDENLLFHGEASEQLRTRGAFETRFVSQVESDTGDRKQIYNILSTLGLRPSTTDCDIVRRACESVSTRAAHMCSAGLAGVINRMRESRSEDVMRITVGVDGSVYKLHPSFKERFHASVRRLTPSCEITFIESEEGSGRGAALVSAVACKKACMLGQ
T1 sequence (Q14397 whole entry, looked up): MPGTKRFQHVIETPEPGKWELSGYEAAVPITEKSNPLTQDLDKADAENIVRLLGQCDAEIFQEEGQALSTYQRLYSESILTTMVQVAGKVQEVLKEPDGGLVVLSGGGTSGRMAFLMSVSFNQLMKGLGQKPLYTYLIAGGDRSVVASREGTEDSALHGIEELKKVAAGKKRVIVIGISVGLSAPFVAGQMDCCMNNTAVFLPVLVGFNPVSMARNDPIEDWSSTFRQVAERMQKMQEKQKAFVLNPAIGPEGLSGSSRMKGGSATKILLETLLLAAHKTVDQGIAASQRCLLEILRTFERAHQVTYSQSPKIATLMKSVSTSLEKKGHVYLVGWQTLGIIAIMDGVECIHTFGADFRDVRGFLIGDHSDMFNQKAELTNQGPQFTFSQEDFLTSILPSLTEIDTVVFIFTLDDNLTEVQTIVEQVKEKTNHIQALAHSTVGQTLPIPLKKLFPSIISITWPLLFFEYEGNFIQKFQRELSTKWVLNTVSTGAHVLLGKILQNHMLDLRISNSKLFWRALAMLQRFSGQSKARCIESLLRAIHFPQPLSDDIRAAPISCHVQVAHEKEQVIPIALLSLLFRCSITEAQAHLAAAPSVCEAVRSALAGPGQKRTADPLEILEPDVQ

On to `CCN1CCc2nc(N)oc2CC1`, for which the outcome in assay [1], in assay [2] and in assay [4] was inactive. Further, the max response in assay [3] was 11% (inactive) and 14% (inactive). The Potency result in [5] and in [6] was “inactive” throughout.

For `COc1ccc([C@@H]2Sc3ccccc3N(CCN(C)C)C(=O)[C@@H]2OC(C)=O)cc1`, the outcome in assay [1], in assay [2] and in assay [4] was inactive. The Potency result in assay [7], in assay [5] and in [6] was “inactive” each time. For the same compound, the max response in [3] is -3.45% (inactive).

As for `CCc1cccc(N(C)C(N)=Nc2cccc3ccccc23)c1`, the result in assay [1], in assay [2] and in assay [4] was inactive. Also, the Potency entry in assay [7], in assay [5] and in assay [6] was “inactive” each time. For the same compound, the max response in [3] was -2.27% (inactive) and 4.9% (inactive).

As to `CC[N+](C)(C)c1cccc(O)c1`, the result in [1], in assay [2] and in assay [4] was inactive. In addition, the Potency result in assay [7], in assay [5] and in assay [6] was “inactive” throughout. The max response in assay [3] is 22.6% (inactive) and 18% (inactive).

Turning to `CCn1ccnc1CC1COc2ccccc2O1` (stereo not drawn), the result in assay [1], in [2] and in assay [4] was inactive. In addition, the max response in assay [3] was 13.9% (inactive) and 11.7% (inactive). The Potency result in assay [5] and in assay [6] was “inactive” throughout.

In the case of `CC(C)NCC(O)c1cc(O)cc(O)c1` (stereo not drawn), the outcome in assay [1], in assay [2] and in assay [4] was inactive. In addition, the Potency result in [7], in assay [5] and in assay [6] was “inactive” each time. Further, the max response in [3] is 4.9% (inactive) and 20.6% (inactive).

For the compound `Nc1ncn([C@@H]2O[C@H](CO)[C@@H](O)[C@H]2O)c(=O)n1`, the compound was called inactive in assay [8], in assay [1], in assay [2], in assay [10] and in [4]. Also, the max response is -13.9% (inactive) and 0.747% (inactive) in [9]; -3.69% (inactive) and 12.2% (inactive) in assay [3]. For the same compound, the remaining parasite growth % (stronger effect = lower value) in assay [11] was determined as 103%. Further, in assay [12], the activity, percent of control came out at 121%. In addition, the remaining proliferation (% of control), lower = more inhibition in assay [13] is 137%. In assay [6], the Potency result is “inactive”.

Take `NC1=NCC2c3ccccc3Cc3ccccc3N12` (stereo not drawn): the outcome in [1], in [2] and in [4] was inactive. The Potency entry in [7], in [5] and in assay [6] was “inactive” throughout. In addition, the max response in assay [3] is -4.93% (inactive) and 13.9% (inactive).

Consider `NCCCNCCSP(=O)(O)O`, for which the result in [1], in assay [2] and in assay [4] was inactive. Also, the Potency result in assay [7], in assay [5] and in assay [6] was “inactive” in each case. The max response in [3] is 4.77% (inactive) and 12.2% (inactive).

In the case of `OCCN1CCN(CCCN2c3ccccc3C=Cc3ccccc32)CC1`, the outcome in [1], in [2] and in assay [4] was inactive. Also, the Potency result in [7] and in assay [5] was “inactive” each time. The Potency in assay [3] was 11.2 µM (active). For the same compound, the max response in [3] was -7.06% (inactive) and 7.36% (inactive).

On to `C[N+](C)(C)CCCCCCCCCC[N+](C)(C)C`, for which the outcome in assay [1], in assay [2] and in [4] was inactive. The Potency result in assay [7], in [5] and in assay [6] was “inactive” in each case.
